Our source for the growth values is PubChem BioAssay (NCI).

About 83,000 compounds went through this panel and 20% of them were active in at least one assay; those are over-represented in the sample as a whole.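 Compound tested at a single concentration for 48 hours in 96-well plates; a percent growth value below 10 was scored as active.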 Values without a mark were called inactive. Activity calls are given as the source filed them.

Among the test systems are DU-145 prostate; K-562 leukemia; MALME-3M melanoma; MDA-MB-231 breast; SF-268 CNS; SF-295 CNS; SF-539 CNS; M14 melanoma; HCT-15 colon; HT29 colon; SNB-75 CNS; SNB-19 CNS; U251 CNS; PC-3 prostate; SK-MEL-5 melanoma; UACC-62 melanoma; SK-MEL-28 melanoma; LOX IMVI melanoma.
Assay in all cases: NCI-60 one-dose screen, 48 h (100 = growth as untreated, 0 = no growth, -100 = all killed)
Common to all, as to settings: 10 µM unless noted

In the case of `N#Cc1c(NC(=O)c2ccco2)[n+]([O-])c2cc(F)c(F)cc2[n+]1[O-]`, the growth in the experiment with DU-145 prostate was 76.1%; with K-562 leukemia it was 56.6%; in the experiment with MALME-3M melanoma, 116%; with MDA-MB-231 breast, 96.7%; in the experiment on SF-268 CNS, 89.7%; with SF-295 CNS it was 106%. The growth in the experiment on SF-539 CNS was 74.8%; in the experiment with M14 melanoma, 112%; in the experiment on HCT-15 colon, 70.5%; with HT29 colon, 93.6%; in the experiment with SNB-75 CNS, 83.3%; with SNB-19 CNS, 85.7%. Moreover, the growth in the experiment on U251 CNS was 92.3%; with PC-3 prostate, 80.7%; in the experiment with SK-MEL-5 melanoma it was 61.3%; in the experiment on UACC-62 melanoma, 88.4%; in the experiment on SK-MEL-28 melanoma it was 94.5%.

As to `O=C(c1ccccc1)C(c1ccccc1)N1CCOCC1` (stereo unspecified), the growth is 107% in the experiment with DU-145 prostate; 96% in the experiment on K-562 leukemia; 103% in the experiment with MALME-3M melanoma; 105% with MDA-MB-231 breast; 99.1% in the experiment on SF-268 CNS; 94.9% in the experiment with SF-295 CNS. The growth is 101% with SF-539 CNS; 99.8% in the experiment with M14 melanoma; 104% in the experiment on HCT-15 colon; 99.1% in the experiment on HT29 colon; 100% in the experiment with SNB-75 CNS; 100% in the experiment with SNB-19 CNS. The growth is 95.1% in the experiment on U251 CNS; 92.7% in the experiment with PC-3 prostate; 102% with SK-MEL-5 melanoma; 105% in the experiment with UACC-62 melanoma; 98.2% in the experiment with LOX IMVI melanoma; 105% with SK-MEL-28 melanoma.

Take `O=C1CC(c2cccc(F)c2)c2c(n[nH]c2-c2ccc(Cl)cc2)N1` (stereo unspecified): the growth in the experiment with DU-145 prostate is 102%; in the experiment on K-562 leukemia, 96.4%; in the experiment with MALME-3M melanoma it was 99.4%; in the experiment with MDA-MB-231 breast, 80.4%; in the experiment on SF-268 CNS, 94.1%; with SF-295 CNS it was 91.8%. Moreover, the growth in the experiment with SF-539 CNS is 91.3%; in the experiment on M14 melanoma, 100%; in the experiment with HCT-15 colon, 92.5%; in the experiment on HT29 colon it was 81.1%; in the experiment with SNB-75 CNS, 97.3%; in the experiment on SNB-19 CNS, 99.3%. Further, the growth in the experiment on U251 CNS is 86.1%; with PC-3 prostate it was 80.5%; with SK-MEL-5 melanoma, 87.1%; in the experiment with UACC-62 melanoma it was 86.2%; with LOX IMVI melanoma, 96.9%; with SK-MEL-28 melanoma it was 107%.

For the compound `Cc1nn(-c2nc3ccccc3[nH]2)c2c1C(c1ccc(O)cc1)CC(=O)N2` (stereo unspecified), the growth in the experiment on DU-145 prostate is 99.5%; in the experiment on K-562 leukemia it was 97.8%; in the experiment on MALME-3M melanoma, 100%; in the experiment on MDA-MB-231 breast, 71.9%; with SF-268 CNS, 74%; with SF-295 CNS, -16.2% (active). The growth in the experiment on SF-539 CNS was 95.4%; in the experiment on M14 melanoma, 72%; in the experiment on HCT-15 colon it was 70.6%; in the experiment with HT29 colon, 83.9%; with SNB-75 CNS, 27.8%; with SNB-19 CNS it was 84.1%. In addition, the growth in the experiment on U251 CNS was 76.4%; in the experiment on PC-3 prostate, 77.7%; in the experiment with SK-MEL-5 melanoma it was 85.3%; in the experiment with UACC-62 melanoma it was 84.9%; in the experiment with LOX IMVI melanoma, 85.2%; in the experiment with SK-MEL-28 melanoma it was 80.4%.

Turning to `CSC1=C(N)C(=O)c2[nH]cc(CO)c2C1=N`, the growth was -94.8% (active) in the experiment with DU-145 prostate; -24.1% (active) in the experiment with K-562 leukemia; -96.1% (active) with MALME-3M melanoma; 2.56% (active) in the experiment with MDA-MB-231 breast; -69.4% (active) in the experiment with SF-268 CNS; -97.1% (active) in the experiment with SF-295 CNS. In addition, the growth with SF-539 CNS is -96.2% (active); in the experiment on M14 melanoma, -83.5% (active); with HCT-15 colon it was -89.2% (active); with HT29 colon, -9.17% (active); in the experiment on SNB-75 CNS, -80.2% (active); with SNB-19 CNS it was -92.2% (active). For the same compound, the growth in the experiment with U251 CNS is -95.1% (active); with PC-3 prostate, -39.9% (active); with SK-MEL-5 melanoma it was -98.8% (active); in the experiment with UACC-62 melanoma, -83.2% (active); in the experiment with LOX IMVI melanoma it was -84.9% (active); in the experiment on SK-MEL-28 melanoma it was -78% (active).

For `CC(C)[C@@H]1CC[C@]2(CO2)[C@@H]2C(=O)OCC(C(=O)O)=C[C@H]21`, the growth with DU-145 prostate is 7.04% (active); in the experiment with K-562 leukemia it was 7.2% (active); in the experiment on MALME-3M melanoma, -3.58% (active); in the experiment on MDA-MB-231 breast it was 9.95% (active); in the experiment with SF-268 CNS it was 1.21% (active); in the experiment with SF-295 CNS, 22.2%. Besides, the growth with SF-539 CNS is 6.83% (active); with M14 melanoma, -48.5% (active); with HCT-15 colon, 0.806% (active); in the experiment with HT29 colon, -1.49% (active); in the experiment with SNB-75 CNS it was 20.7%; in the experiment on SNB-19 CNS it was 1.78% (active). Moreover, the growth was 1.81% (active) in the experiment with U251 CNS; 22.5% in the experiment on PC-3 prostate; -67.1% (active) with UACC-62 melanoma; -31.2% (active) in the experiment on LOX IMVI melanoma; -73.4% (active) in the experiment with SK-MEL-28 melanoma.

Take `c1cc[n+](Cc2c3ccccc3cc3c2ccc2ccccc23)cc1`: the growth was 57.2% in the experiment with DU-145 prostate; 16.4% with K-562 leukemia; -23.5% (active) in the experiment with MALME-3M melanoma; 72.1% in the experiment on MDA-MB-231 breast; 7.4% (active) in the experiment on SF-268 CNS; 4.38% (active) with SF-295 CNS. Further, the growth in the experiment on SF-539 CNS was 13.6%; in the experiment on M14 melanoma, 62.3%; in the experiment with HCT-15 colon it was 91.5%; in the experiment on HT29 colon, 25.6%; in the experiment with SNB-75 CNS, 29.6%; in the experiment on U251 CNS it was 6.64% (active). In addition, the growth in the experiment on PC-3 prostate was 42%; in the experiment with SK-MEL-5 melanoma it was -60.1% (active); in the experiment with UACC-62 melanoma, 11.2%; in the experiment on LOX IMVI melanoma, 48.8%; in the experiment on SK-MEL-28 melanoma it was -2.27% (active).

As for `NC(=O)c1n[nH]n2c1nc(=O)c1c3c(sc12)CCCC3`, the growth is 110% in the experiment with DU-145 prostate; 89.5% with K-562 leukemia; 109% in the experiment on MALME-3M melanoma; 101% in the experiment on MDA-MB-231 breast; 105% in the experiment on SF-268 CNS; 102% in the experiment with SF-295 CNS. For the same compound, the growth is 102% in the experiment with SF-539 CNS; 98% with M14 melanoma; 107% with HCT-15 colon; 102% with SNB-75 CNS; 104% with SNB-19 CNS; 97% with U251 CNS. In addition, the growth was 85.3% in the experiment on PC-3 prostate, -31.5% (active) in the experiment with SK-MEL-5 melanoma, 99.3% in the experiment with LOX IMVI melanoma and 120% with SK-MEL-28 melanoma.

Consider `N#Cc1c(NC(=O)c2cccs2)[n+]([O-])c2ccc(F)cc2[n+]1[O-]`, for which the growth in the experiment with DU-145 prostate is 103%; in the experiment on K-562 leukemia, 91.3%; in the experiment with MALME-3M melanoma, 92.4%; with MDA-MB-231 breast, 87.2%; in the experiment on SF-268 CNS, 101%; in the experiment with SF-295 CNS it was 100%. Moreover, the growth in the experiment on SF-539 CNS is 98.1%; in the experiment on M14 melanoma, 101%; in the experiment on HCT-15 colon, 74.6%; in the experiment on SNB-75 CNS, 81.1%; with SNB-19 CNS, 98%; in the experiment on U251 CNS it was 93.2%. In addition, the growth was 77.3% with PC-3 prostate; 2.84% (active) with SK-MEL-5 melanoma; 83.2% with UACC-62 melanoma; 89.9% in the experiment with LOX IMVI melanoma; 112% in the experiment with SK-MEL-28 melanoma.
